In PubChem BioAssay AID2588 (National Center for Advancing Translational Sciences (NCATS), 2010) one finds Potency data, which are given here for 20 compounds.

SMILES strings stand for the structures. Inconclusive results are not listed. Active and inactive are the calls of the source. The call rests on the fitted dose curve; in most records, active means well fitted inhibition curve with a large enough effect; inconclusive means small, poorly fitted or top-dose-only effect, or effect the other way; inactive means flat fitted curve, though single readings scatter.

Lysosomal acid glucosylceramidase (Homo sapiens), sequence (P04062 whole entry, looked up): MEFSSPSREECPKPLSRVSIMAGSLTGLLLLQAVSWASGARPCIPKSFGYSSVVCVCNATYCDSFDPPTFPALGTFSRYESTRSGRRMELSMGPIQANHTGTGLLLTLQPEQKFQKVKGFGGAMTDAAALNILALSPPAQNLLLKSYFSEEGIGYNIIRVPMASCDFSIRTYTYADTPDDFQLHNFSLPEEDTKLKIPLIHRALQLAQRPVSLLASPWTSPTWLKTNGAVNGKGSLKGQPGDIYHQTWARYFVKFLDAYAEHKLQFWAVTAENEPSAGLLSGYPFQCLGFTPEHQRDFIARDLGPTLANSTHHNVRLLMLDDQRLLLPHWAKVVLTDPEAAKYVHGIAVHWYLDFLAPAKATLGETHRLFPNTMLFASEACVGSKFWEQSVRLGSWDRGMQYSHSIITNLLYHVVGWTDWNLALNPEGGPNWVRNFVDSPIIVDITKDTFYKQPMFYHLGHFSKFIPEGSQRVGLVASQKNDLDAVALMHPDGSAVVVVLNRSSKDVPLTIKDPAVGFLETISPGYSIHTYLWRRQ

For this assay, the target named is Lysosomal acid glucosylceramidase (Homo sapiens) (UniProt P04062). The assay can be described thus: qHTS Assay for Inhibitors and Activators of N370S glucocerebrosidase as a Potential Chaperone Treatment of Gaucher Disease: Activity in Non-Mutant Spleen Homogenate Using a Red Fluorescent Substrate. To be noted: red fluorogenic substrate GCase activity; series mostly up to 50.2 µM. An excerpt:
NIH Chemical Genomics Center [NCGC]
NIH Molecular Libraries Probe Production Centers Network [MLPCN]
Assay Submitter (PI): Wei Zheng
Glucocerebrosidase (GC) catalyzes the hydrolysis of beta-glucocerebroside to glucose and ceramide in lysosomes. Mutations in the glucocerebrosidase gene result in Gaucher disease, an autosomal recessive lysosomal storage disorder. Many of the mutations encountered in patients with Gaucher disease are missense alterations that may cause misfolding, decreased stability and/or mistrafficking of this lysosomal protein. […] These inhibitors include iminosugar analogs and three non-iminosugar inhibitors identified from a previous HTS of 62,000 compounds with the wild type recombinant enzyme. However, the enhancement of enzyme activity by the chaperone action of an enzyme inhibitor must be balanced against the direct inhibition of the enzyme. An enzyme activator could also function as a chaperone by binding to the enzyme and helping to correct its misfolding and mistrafficking. While activators for GC have not yet been identified, they may have better therapeutic potential than inhibitors. Therefore the discovery and development of chemical activators may provide a new strategy for the chaperone therapy.
We have optimized a new assay using N370S mutant GC derived from the spleen of a Gaucher patient. […] In addition, the MLPCN compound library has expanded, which increases the chance of finding new and better probes.
This confirmation assay tests for compound activity in spleen homogenate containing wildtype enzyme using an alternate resorufin-based substrate.
NCGC Assay Protocol Summary:
This is a fluorogenic enzyme assay with resorufin-beta-D-glucopyranoside as the substrate and wildtype glucocerebrosidase from human spleen homogenate as the enzyme preparation. Upon the hydrolysis of this fluorogenic substrate, the resulting product, […] which can be detected by a standard fluorescence plate reader. Data were normalized to the controls for basal activity (without enzyme) and 100% activity (with enzyme). The AC50 values were determined from concentration-response data modeled with the standard Hill equation.
Assay buffer: 50 mM citric acid (titrated with potassium phosphate to pH 5.0), 100 mM potassium chloride, 10 mM sodium chloride, 1 mM magnesium chloride, 0.01% Tween-20.
1536-well assay protocol:
(1) Add 2 ul/well of spleen homogenate (27 ug final)
(2) Add 23 nL compounds in DMSO solution. The final titration was 0.5 nM to 58 uM.
(3) Add 2 ul of substrate (1 mM final)
(4) Incubate at 37C for 40 min.
(5) Add 2 ul stop solution (1M NaOH and 1M Glycine mixture, pH 10)
(6) Detect the assay plate in a ViewLux plate reader (PerkinElmer) with Ex=365 nm and Em=440nm.
Keywords: Glucocerebrosidase, beta-glucosidase, Gaucher Disease, pharmacological chaperone, chaperone therapy, high throughput screening, glucocerebrosidase inhibitor, MLSMR, MLSCN, NIH Roadmap, qHTS and NCGC
For orientation: Quantitative high-throughput screening tests each substance at several concentrations.
With `Cc1cc(C)n2ncc(C(=O)Nc3ccc(Cl)c(Cl)c3)c2n1`, the Potency entry was “inactive”. As to `Cc1cc(C)cc(N(CC(=O)NC2CCC(C)CC2)S(=O)(=O)c2c(C)[nH]c(=O)[nH]c2=O)c1` (stereo not given), the Potency is 398 nM (active). With `Clc1ccccc1-c1nccc(NCc2ccccc2)n1`, the Potency was 3980 nM (active). For `O=S(=O)(c1ccccc1)N1CCN(c2nc(-c3ccc(F)cc3)nc3cc(Cl)ccc23)CC1`, the Potency entry is “inactive”. For `O=S(=O)(c1ccc(Cl)cc1)N1CCN(c2nc(-c3ccc(Cl)cc3)nc3ccccc23)CC1` the value was “inactive”; for `O=S(=O)(c1ccc(F)cc1)N1CCN(c2nc(-c3cccs3)nc3ccccc23)CC1`, 794 nM (active). As to `COc1ccc(S(=O)(=O)N2CCN(c3nc(-c4ccccc4)nc4ccccc34)CC2)cc1`, the Potency was 2510 nM (active). As for `O=S(=O)(c1ccc(F)cc1)N1CCN(c2nc(-c3cccs3)nc3cc(Cl)ccc23)CC1`, the Potency result is “inactive”.

Consider `CCCCNC(=O)c1ccc(NS(=O)(=O)c2ccccc2)cc1`, for which the Potency entry is “inactive”. Take `O=S(=O)(c1ccc(OC(F)(F)F)cc1)N1CCN(c2nc(-c3cccs3)nc3ccccc23)CC1`: the Potency was 3980 nM (active). For `Cc1ccc(-c2nc(N3CCN(S(=O)(=O)c4ccc(F)cc4)CC3)c3ccc(Cl)cc3n2)cc1` the value was “inactive”; for `CCN(CC)c1cc(C)c2cc(NC(=O)C3CCC(C)CC3)ccc2n1` (stereo not given), 15800 nM (active). For `O=S(=O)(c1cccc(C(F)(F)F)c1)N1CCN(c2nc(-c3cccs3)nc3ccccc23)CC1` the value was 794 nM (active). For `N#Cc1ccccc1S(=O)(=O)N1CCN(c2nc(-c3cccs3)nc3ccccc23)CC1`, the Potency is 1120 nM (active). For `N=c1c2c(-c3ccccc3)c(-c3ccccc3)n(Cc3ccco3)c2ncn1CCCn1ccnc1` the value was 12600 nM (active); for `O=S(=O)(c1cccc(C(F)(F)F)c1)N1CCN(c2nc(-c3cccs3)nc3cc(Cl)ccc23)CC1`, “inactive”. In the case of `O=S(=O)(c1ccccc1)N1CCN(c2nc(-c3cccs3)nc3ccccc23)CC1`, the Potency was 316 nM (active). The result for `CCN(CC)c1ccc(C(=O)Nc2ccc3nc(N4CCOCC4)cc(C)c3c2)cc1` reads 10000 nM (active). The result for `CC(=O)Nc1ccc(NC(=O)COc2ccccc2C(=O)Nc2cccc(Cl)c2Cl)cc1` reads “inactive”; that for `O=[N+]([O-])c1cccc(S(=O)(=O)N2CCN(c3nc(-c4cccs4)nc4ccccc34)CC2)c1`, 1120 nM (active).
